Compound activity deposited in PubChem by Broad Institute.
PglD DTNB = C. jejuni PglD acetyltransferase inhibitors, primary screen, biochemical, DTNB colorimetric, single point | UDP-N-acetylbacillosamine N-acetyltransferase PglD (Campylobacter jejuni) | purified PglD enzyme, DTNB colorimetric CoA detection | inhibition, % at 12.5 µM | hit rate 0.098% among 360,000 | AID 602405, 2012; in the data active = inhibition above about 16%, passing the limit was not always enough
ARNT TACC3 PPI = disruptors of ARNT/TACC3 protein interaction, primary screen, biochemical, AlphaScreen, single concentration; Transforming acidic coiled-coil-containing protein 3 (Homo sapiens), Q9Y6A5; AID 623870, 2012; AlphaScreen His-ARNT PAS-B/GST-TACC3 binding, luminescence; TACC3 fragment carries E629A point mutation; inhibition, % at 9.99 µM; hit rate 0.66% among 390,000;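 active = mean inhibition of replicates at least 50% and at least half of replicates each reaching 50%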;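 also: 0% = complete ARNT plus TACC3 wells and 100% = ARNT alone without TACC3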
Statin myotox sup = suppressors of statin myotoxicity in C2C12 myotubes, primary screen, cell-based, single point, plate reader. C2C12 myotubes + simvastatin, ATP luminescence, 48 h; scaled: DMSO 0, geranylgeraniol control 100. rescue of ATP level, % at 7.49 µM. hit rate 0.78% among 330,000;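 active = mean ATP rescue above about 67%, or every replicate alone reaching that limit, limit read from the data, passing the limit was not always enough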;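 also: myotubes were challenged with 10 µM simvastatin during compound exposure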
CFTR F508del cor = F508del CFTR correction, initial screen, CFBE line, single point. CFBE cells, YFP halide quenching; stimulated with forskolin plus potentiator P3; % fluorescence drop versus neutral controls. activity (quench increase), % at 7.58 µM. hit rate 0.36% among 350,000;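 active = mean added fluorescence quench of at least 8% versus neutral control, with both replicates also reaching 8%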;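 also: cells transiently co-express mutant CFTR-F508del with the halide-sensitive YFP; corrector assay measuring rescue of mutant channel to the surface after 24 h compound exposure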
Numbers without * were called inactive; · = no result shown. A selection: hits, their analogues and other compounds. The true share with any hit is near 1.4%.

SMILES	PglD DTNB	ARNT TACC3 PPI	Statin myotox sup	CFTR F508del cor
O=C(NC1CCCCC1)[C@@H]1[C@@H](CO)[C@@H]2Cn3c(cccc3=O)[C@H]1N2CC1CCCC1	·	·	·	2
Cc1[nH]n(-c2ccccc2)c(=O)c1C(c1cccc([N+](=O)[O-])c1)c1c(C)[nH]n(-c2ccccc2)c1=O	·	·	·	0
CC(C)Oc1ccc(C(=O)NCc2ccco2)cc1	-1	-2	127*	·
CC(=O)/C(=N\Nc1ccccc1)Sc1cccc2cccnc12	2	2	·	·
CCN(CC)CCCNC(=O)c1cc(-c2ccc(Cl)cc2)on1	0	·	-15	·
COc1ccc(CN(C)C[C@@H]2OCCCC[C@H](C)Oc3ccc(NS(=O)(=O)c4ccc(C)cc4)cc3C(=O)N([C@@H](C)CO)C[C@@H]2C)cc1	13	-3	·	-2
CN(C)C(CNC(=O)NC1CCCCC1)c1cccnc1 (configuration not stated)	-5	-5	107*	·
CCCNC(=O)N1C[C@H](O)COC[C@@H]2O[C@@H](CC(=O)NCc3ccncn3)CC[C@H]21	3	1	5	0
CC(=O)N(C1=C(O)c2ccccc2C(=O)C1=O)C1CCCCC1	0	3	-19	1
CC(Sc1nnc(N)s1)C(=O)Nc1ccc2c(c1)OCO2 (configuration not stated)	1	1	-2	3
CC(C)(C)OC(=O)N1CCC(C(=O)N[C@@H](Cc2ccccc2)C(=O)O)CC1	-2	-1	115*	·
C[C@@H]1CN([C@@H](C)CO)C(=O)c2cccc(NS(=O)(=O)c3cn(C)cn3)c2O[C@@H]1CN(C)C(=O)Nc1ccc(F)cc1	-3	3	30	-1
CCC(=O)N1[C@@H]2c3cccc(=O)n3C[C@H]1[C@H](CO)[C@H]2C(=O)NCc1ccccc1	-1	1	5	-1
Cc1c(Cl)cccc1NC(=O)CNC(=O)Cc1n[nH]c(=O)c2ccccc12	4	-14	110*	1
CCc1ccc(S(=O)(=O)/N=C2/C=C(Sc3ncn[nH]3)C(=O)c3ccccc32)cc1	·	36*	·	·
C[C@H]1CN([C@@H](C)CO)S(=O)(=O)c2ccc(Br)cc2O[C@@H]1CN(C)S(=O)(=O)c1ccc(F)cc1	1	-1	88*	·
COCC(=O)Nc1nc(-c2ccc(C)cc2)c(C)s1	-5	-2	123*	·
Cc1cc(NC(=O)c2ccc(N3C(=O)CCC3=O)cc2)no1	1	-4	115*	·
Cc1nnc(NC(=O)c2ccc3ccccc3c2)o1	4	52*	-16	·
COc1ccc(-n2nc3cc(C)c(N)c(Br)c3n2)cc1	1	0	129*	·
C[C@H]1CN([C@@H](C)CO)S(=O)(=O)c2ccc(C#Cc3ccc(F)cc3)cc2O[C@H]1CN(C)C(=O)NC1CCCC1	1	-2	49	8.6*
C[C@H]1CN([C@@H](C)CO)C(=O)Cc2cc(NC(=O)CCCCCC(=O)Nc3ccccc3N)ccc2O[C@H]1CN(C)Cc1ccc(-c2ccccc2)cc1	-2	-1	142*	0
C[C@@H]1CN([C@H](C)CO)C(=O)c2cc(NC(=O)Cc3ccccc3)ccc2O[C@H]1CN(C)S(C)(=O)=O	2	-6	-19	0
O=C(c1cccc(F)c1)N1CCc2ccccc2C1	-5	2	·	·
C[C@H](CO)N1C[C@H](C)[C@H](CN(C)Cc2ccc(Cl)c(Cl)c2)Oc2ccc(NC(=O)C3CCCCC3)cc2CC1=O	4	·	-31	10*
SMILES	PglD DTNB	ARNT TACC3 PPI	Statin myotox sup	CFTR F508del cor
C[C@@H]1CN([C@H](C)CO)C(=O)c2cc(NC(=O)CCCN(C)C)ccc2O[C@@H](C)CCCCO[C@H]1CN(C)C(=O)Nc1cccc2ccccc12	-5	31	·	1
CCOC(=O)C1=C(C)N[C@@]2(O)c3ccccc3C(=O)[C@@]12O	-3	5	130*	·
O=S(=O)(c1ccc(Cl)cc1)N1CCN(Cc2ccc(O)c3ncccc23)CC1	·	41	·	1
COc1ccc(OC)c(N/C(N)=N/c2nc(C)cc(C)n2)c1	1	15	-23	8.9*
CCOC(=O)c1nc(C)sc1-c1ccnn1S(=O)(=O)c1ccccc1C(F)(F)F	3	5	·	9.8*
CCN(CC)CCNC(=O)C(=O)Nc1ccc2c(c1)N(S(=O)(=O)c1cccs1)CCC2	1	0	-20	-4
Cc1noc(C)c1S(=O)(=O)Nc1ccc2c(c1)C(=O)N([C@@H](C)CO)C[C@@H](C)[C@H](CN(C)Cc1ccc(Cl)c(Cl)c1)O2	-2	-2	·	-1
CCCC(=O)Nc1ccc2c(c1)nc(CN1CCN(C(=O)OCC)CC1)n2C	2	-11	-5	5
CCCNC(=O)N1CC2(CN(S(=O)(=O)c3cccc(OC)c3)C2)c2c(n(C)c3cc(OC)ccc23)[C@H]1CO	·	·	·	8.6*
COc1ccc2[nH]c(=O)c(CN(CC3CCCO3)C(=S)Nc3ccccc3)cc2c1 (configuration not stated)	·	2	·	-3
C[C@@H]1CN([C@H](C)CO)C(=O)Cc2cc(NC(=O)C3CC3)ccc2O[C@H]1CN(C)Cc1ccc(Oc2ccccc2)cc1	3	-2	32	4
COc1ccc(NC(=O)N(C)C[C@@H]2Oc3ccc(NS(=O)(=O)c4ccc(F)cc4)cc3CC(=O)N([C@H](C)CO)C[C@H]2C)cc1	·	·	-27	0
CCOC(=O)CCCNC(=O)CN1CCC(c2nc3ccccc3s2)CC1	1	-1	2	0
Cc1ccc(C(=O)OCC(=O)Nc2ccc3c(c2)OCO3)cc1S(=O)(=O)N1CCOCC1	2	15	108*	·
CCc1ccc(CN2CC(C(=O)O)CC2=O)cc1 (configuration not stated)	2	-7	10	-2
Cc1noc(C)c1S(=O)(=O)N(C)C[C@@H]1Oc2ccc(NS(C)(=O)=O)cc2C(=O)N([C@@H](C)CO)C[C@@H]1C	-5	-12	-13	1
CN1CCN(CCC(=O)N/N=C/c2cc([N+](=O)[O-])ccc2O)CC1	·	75*	·	·
CN(C)C(=O)C[C@@H]1CC[C@H]2[C@@H](COc3ccc(NC(=O)c4ccc(F)c(F)c4)cc3C(=O)N2C)O1	-2	-4	-10	2
Cc1ccc(-c2ccc3c(c2)O[C@H](CN(C)C(=O)Nc2ccc(F)cc2)[C@H](C)CN([C@H](C)CO)S3(=O)=O)cc1	-1	7	64	1
Cc1cccc(NC(=O)Cn2c(/C=C/c3ccccc3)nc3ccccc32)c1	·	48*	·	·
CC(=O)c1c(O)cc(C)n(Nc2nc(C)cc(C)n2)c1=O	-8	73*	-2	·
Cc1c(Cl)cccc1NC(=O)C1CC(=O)N(C2CCCC2)C1 (configuration not stated)	-7	10	3	13*
Cc1ccc(NC(=O)CCC(=O)N/N=C/c2cc([N+](=O)[O-])ccc2O)cc1	-8	9	·	·
C[C@H](NC(=O)N(C)C[C@@H]1OCc2ccccc2-c2ccccc2C(=O)N([C@@H](C)CO)C[C@H]1C)c1ccccc1	0	3	·	1
O=C(CSc1nnc(-c2cccnc2)o1)Nc1nccs1	-5	50*	-17	0
COc1cc(C(O)c2nc3ccccc3n2C(C)C)cc(OC)c1OC (configuration not stated)	-2	50*	-3	0
CCc1nnc(N/N=C/c2cc(Br)c(O)cc2O)n1N	-1	63*	-1	·
Cc1ccc(CC(=O)c2ccc(Cl)cc2)cc1	2	0	133*	-1
